Screening data: PubChem, The Scripps Research Institute Molecular Screening Center
In the library only some 4.1% were active in any assay of this set; here they are far more common.
hgDAF-12 ag: activates the H. glycines DAF-12 receptor ligand-binding domain; HEK293 GAL4-hgDAF12 UAS-luciferase reporter, agonist luminescence; normalized to butyrate control; activation, % at 6.8 µM; hit rate 1.8% among 370,000; AID 687014;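 active = activation above a cutoff set at the mean of all screened compounds plus 3 SD, cut at about 10% in these data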;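 note: 0% = DMSO wells and 100% = sodium butyrate wells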
DAX1 inh-1: DAX1 (NR0B1) inhibition, primary screen. HEK293T StAR-luciferase reporter, SF-1/DAX-1 repression relief. inhibition, % at 6.8 µM. hit rate 1.1% among 370,000. AID 652010;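 active = inhibition above the mean over all tested compounds plus 3 SD, cut at about 3.6% in these data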;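 note: 0% = DAX-1 cells with DMSO and 100% = cells lacking DAX-1 with DMSO; higher inhibition means more luminescence from relief of DAX-1 repression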
hcDAF-12 act: activates DAF-12 receptor from parasite H. contortus. HEK293 hcDAF-12 lit1-tk-luc reporter, luminescence; 0% DMSO, 100% Δ7-dafachronic acid. activation, % at 6.8 µM. hit rate 1.4% among 370,000. AID 652067;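 active = activation above the mean of all tested compounds plus 3 SD, cut at about 5.5% in these data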;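 note: 100% = response to 3 µM Δ7-dafachronic acid high control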
DAX1 inh-2: inhibits human nuclear receptor DAX1 | HEK293 Gal4-DAX1 luciferase reporter, luminescence | inhibition, % at 6.75 µM | hit rate 0.99% among 340,000 | AID 504766;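 active = inhibition above the mean over all tested compounds plus 3 SD, cut at about 4.2% in these data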;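 note: 0% = DAX1-transfected cells with DMSO and 100% = empty-vector control cells with DMSO; inhibition shows as a rise in luminescence from relieved DAX1 repression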
Target sequence (P51843 207-470 limits assumed): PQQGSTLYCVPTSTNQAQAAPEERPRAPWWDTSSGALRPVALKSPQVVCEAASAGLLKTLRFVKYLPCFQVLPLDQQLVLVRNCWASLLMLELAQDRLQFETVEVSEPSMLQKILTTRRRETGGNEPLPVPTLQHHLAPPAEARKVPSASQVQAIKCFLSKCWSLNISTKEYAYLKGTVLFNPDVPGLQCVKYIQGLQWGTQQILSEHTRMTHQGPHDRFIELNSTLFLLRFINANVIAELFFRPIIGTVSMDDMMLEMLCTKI
ssDAF12 agonist: activates DAF-12 receptor from parasite S. stercoralis. HEK293 ssDAF-12/GRIP1 lit1-tk-luc reporter, luminescence; % of 3 µM dafachronic acid response. activation, % at 6.8 µM. hit rate 1% among 370,000;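 active = activation above the mean over all tested compounds plus 3 SD, cut at about 0.9% in these data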;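 note: 0% = DMSO-only wells and 100% = 3 µM delta7-dafachronic acid wells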
The depositor's hits bear a star; x = no result shown.

SMILES | hgDAF-12 ag | DAX1 inh-1 | hcDAF-12 act | DAX1 inh-2 | ssDAF12 agonist
CCOc1ccc(NC(=O)Cc2cccc3ccccc23)c([N+](=O)[O-])c1 | -3 | -1 | -1 | -1 | 6.7*
COc1ccc(-c2noc(CCC(=O)N3CCC(c4cc(C)ccc4C)CC3)n2)cc1 | 4 | 0 | -2 | 0 | 3.0*
Cc1ccc(C(=O)Nc2ccc3nc(C)sc3c2)o1 | 11* | 4.0* | 3 | 2 | -1
O=C(C[C@H]1C/C=C\CC[C@@H](Cc2ccc(F)cc2)C(=O)O[C@H](c2ccccc2)CNC1=O)N[C@H](CO)Cc1ccccc1 | 1 | 0 | 2 | -1 | -1
O=C1OCCC1=Cc1ccccc1 | -1 | -1 | 0 | -1 | -1
CC(/C=N/NC(=O)Cn1cnc2ccccc21)=C\c1ccccc1 | -3 | 0 | -3 | -1 | 8.4*
Cc1ccc2nc3ccc(N4CCN(C)CC4)nn3c(=O)c2c1 | 8 | 4.3* | 5.7* | 3 | -1
O=C(NC1CCCC1)C(C1CC1)n1c(C2CC2)nc2ccccc21 (configuration not stated) | 5 | 2 | 1 | x | 1.6*
Oc1ccc(-c2cc(-c3ccc(O)cc3)nc(-c3ccccc3)n2)cc1 | 2 | -1 | -2 | 2 | -2
Cc1ccc(/C=C/C(=O)N2CCN(S(=O)(=O)/C=C/c3ccccc3)CC2)o1 | 2 | 0 | -2 | 2 | 0
O=C(Oc1ccc2ccccc2c1Cl)N1CCCCCC1 | 6 | 4.1* | 1 | 1 | 0
COc1ccc(-c2ccc(OC)cc2)cc1 | 1 | 0 | 1 | 2 | 0
CN(C)S(=O)(=O)c1cccc(C(=O)NCCc2ccccc2)c1 | 9 | 3.8* | 6.0* | 2 | 0
CCCCNC(=O)C1CCCN1C(=O)NCc1ccccc1OC (configuration not stated) | 0 | 1 | -1 | x | -1
COCCNC(=O)c1ccc(CS(=O)(=O)c2ccc(OC)cc2)o1 | -4 | -1 | 0 | 5.2* | -1
CC1=CC(C)(C)n2c(O)c(N=NC(N)=S)c3cccc1c32 | -4 | -1 | -2 | 1 | -2
CCC(NC(=O)c1cccc2c1C(=O)N(Cc1cccnc1)C2)c1ccccc1 (configuration not stated) | -2 | -1 | -1 | x | -2
CCCCCC(=O)N1CC2(CC(c3cccc(NC(=O)CC)c3)=NO2)C[C@H]1C(N)=O (some centres not stated) | -2 | 0 | -2 | 1 | -1
Cc1c(NC(=S)NC(=O)c2cccc3ccccc23)cccc1C(=O)O | -1 | 1 | -2 | 0 | -1
CC(C)C(=O)Nc1cc(S(=O)(=O)Nc2ccc(Cl)cc2)ccc1Cl | -4 | -1 | -1 | 0 | -1
O=C(c1cnn2c(C(F)F)cc(-c3ccccc3)nc12)N1CCSCC1 | 4 | 0 | 0 | 4.6* | -1
COc1cc(/C=C/C(=O)c2c(O)cc(C)oc2=O)cc(OC)c1O | -1 | 0 | -1 | 1 | 0
CCN(CC)CCn1c(SCC(=O)Nc2ccc3c(c2)CCC3)nc2ccccc2c1=O | 1 | 2 | 0 | 1 | -2
O=S1(=O)c2ccc(Br)cc2OC[C@@H](Cc2ccccc2)N1Cc1cn(Cc2ccc(Cl)cc2)nn1 | 3 | -1 | 1 | x | -2
CCOC(=O)CC(=O)CSc1nc2ccc(OC)cc2cc1C | 3 | 1 | 0 | 0 | 1.7*
SMILES | hgDAF-12 ag | DAX1 inh-1 | hcDAF-12 act | DAX1 inh-2 | ssDAF12 agonist
COc1ccc(-c2cn3cc(C(=O)NN)ccc3n2)cc1 | 12* | 2 | 1 | -1 | -1
COc1ccc(CC(=O)Nc2ccc(C(=O)Nc3ccccc3C(=O)O)cc2)cc1OC | -5 | 0 | -2 | 0 | -1
COC(=O)c1ccc2nc(C3CCCCC3)c(Cc3ccccc3C(F)(F)F)n2c1 | 2 | 3.6* | 2 | x | 0
CCOC(=O)CSc1nc2ccc(N)cc2s1 | -2 | 0 | 1 | -1 | 0
Cc1ccc(NC(=O)C2CCN(c3nnc(-n4cccc4)s3)CC2)cc1C | 2 | 0 | -1 | x | 0
COc1cc(C(=O)NCCC2=CCCCC2)cc(OC)c1OC | -2 | 0 | -2 | 1 | -2
Nc1ccc2c(c1)C(=O)c1ccc(Br)cc1-2 | 9 | -1 | 3 | -1 | -1
CN(C)c1ccc(N=Nc2cccc(F)c2)cc1 | 11* | 3 | 5.6* | 1 | 1.4*
C=CC[C@H](CC(=O)NCCO)C(=O)NC[C@@H](OC(=O)[C@@H](CC=C)CC(=O)OC(C)(C)C)c1ccccc1 | -1 | 0 | 0 | 0 | -1
CCCC(=O)Nc1sc(C(=O)Nc2cccc(N)c2)c(C)c1C(=O)OC | 7 | 3.9* | 1 | 0 | -1
COc1ccccc1Cc1c(-c2ccc(Cl)cc2)nc2c(C)cc(Br)cn12 | 3 | -3 | 4 | x | 0
Clc1cccc(-c2nc3ccc(Br)cn3c2Cc2ccsc2)c1 | 8 | 3 | 4 | x | -1
Cc1cccc(N2CCN(CC(O)COc3ccccc3)CC2)c1 (configuration not stated) | 3 | 0 | -2 | 4.8* | -2
COc1ccc(C2=NOC(C(=O)NCc3ccco3)C2)cc1 (configuration not stated) | 12* | -2 | 2 | -1 | -1
CCOC(=O)c1nn(-c2ccc3c(c2)CCN3C(C)=O)cc1O | 8 | 3.9* | 5 | -1 | 0
COC(=O)c1ccccc1NC(=O)NCc1ccncc1 | -1 | 1 | -2 | 0 | 6.6*
C=CCn1c(SCC(=O)Nc2ccc(F)cc2F)nc2c([nH]c3ccccc32)c1=O | 1 | -1 | 3 | 0 | 1.9*
C/C(=N\NC(=O)c1csc(C)c1C)c1ccco1 | 7 | 1 | 2 | 1 | 0
C=CCn1c(COc2cccc3ccc(C)nc23)nnc1SCC(=O)OC | 1 | 1 | 3 | 0 | 0.9*
COc1ccc(NC(=O)CSCC(=O)NCc2ccco2)cc1 | -2 | 4.3* | -1 | 3 | -1
COc1ccc(-n2c(SCC(=O)Nc3ccc4c(c3)OCO4)nc3sc4c(c3c2=O)CCCC4)cc1 | 0 | 0 | -1 | x | -1
NC(=O)CNC(=O)c1ccc(Cl)cc1 | -2 | 0 | -2 | 5.6* | -1
CCN(CC)c1ccc([C@H]2[C@@H]3CCCC[C@]3(O)CCN2CC(=O)NCc2ccco2)cc1 | 0 | 0 | -2 | 4.7* | -1
O=C(O)c1ccc(-c2nc3ccccc3s2)o1 | 5 | 1 | 2 | -3 | -1
Cc1nc2ccc(NC(=O)c3cc([N+](=O)[O-])cc([N+](=O)[O-])c3Cl)cc2s1 | 0 | 0 | 1 | -1 | -1
SMILES | hgDAF-12 ag | DAX1 inh-1 | hcDAF-12 act | DAX1 inh-2 | ssDAF12 agonist
O=C(c1ccccc1)N1N=C(c2ccccc2)CC1c1ccccc1 (configuration not stated) | 0 | 0 | 3 | -1 | -1
Cc1ccc(C(=O)Nc2ccc3cn[nH]c3c2)cc1S(=O)(=O)N1CCCCC1 | 6 | 0 | 6.1* | 0 | 0
Cn1cc(/C=C/C(=O)N2CCCC(C(=O)c3cccc(C(F)(F)F)c3)C2)cn1 (configuration not stated) | -1 | 2 | -1 | 1 | -1
Cc1ccc(S(=O)(=O)N2CCN(C(=O)CN3C(=O)NC4(CCCC4)C3=O)CC2)c(C)c1 | 1 | 3 | -1 | -1 | -2
O=C(NCc1ccc2c(c1)OCO2)c1ccc2c(=O)n(C3CCCC3)c(=O)[nH]c2c1 | 2 | 0 | 0 | 4.9* | -1
Cc1cccn2cc(CSc3ccccc3N)nc12 | 12* | 4.0* | 3 | 1 | 0
